From PubChem BioAssay
GPR151 ag = activators of human GPR151, primary screen, cell-based, PathHunter beta-arrestin, luminescence; 1% of 650,000 active; PathHunter beta-arrestin GPR151 cells; G-protein coupled receptor 151 (Homo sapiens), Q8TDV0; AID 1508602, 2020; activation, % at 11.2 µM; in the data active = activation above about 4.9%
TEAD-YAP block = TEAD-YAP interaction inhibition, primary screen, TEAD-YAP interaction inhibitor project, luminescence, HEK-TIYL cells; TEAD-Gal4/YAP UAS-luciferase luminescence; inhibition, % at 9.12 µM; 1.4% of 640,000 active; AID 1259422, 2018; in the data active = inhibition above about 32%
FBW7 act = FBW7 E3 ligase activators, primary screen, biochemical, AlphaScreen, human; AlphaScreen FBW7–phospho-cyclin E peptide binding, activator screen; normalized activity (activation), % at 26.1 µM; 0.13% of 650,000 active; in the data active = normalized activity above about 1.9%;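 also: purified mutant Fbw7 with reduced substrate affinity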
MITF inh = MITF inhibitors, primary screen, biochemical, AlphaScreen, human. 0.91% of 650,000 active. Microphthalmia-associated transcription factor (Homo sapiens), O75030. inhibition, % at 2.6 µM. AlphaScreen MITF homodimerization, bead proximity signal; in the data active = inhibition above about 50%
Target sequence (O75030 whole entry, looked up): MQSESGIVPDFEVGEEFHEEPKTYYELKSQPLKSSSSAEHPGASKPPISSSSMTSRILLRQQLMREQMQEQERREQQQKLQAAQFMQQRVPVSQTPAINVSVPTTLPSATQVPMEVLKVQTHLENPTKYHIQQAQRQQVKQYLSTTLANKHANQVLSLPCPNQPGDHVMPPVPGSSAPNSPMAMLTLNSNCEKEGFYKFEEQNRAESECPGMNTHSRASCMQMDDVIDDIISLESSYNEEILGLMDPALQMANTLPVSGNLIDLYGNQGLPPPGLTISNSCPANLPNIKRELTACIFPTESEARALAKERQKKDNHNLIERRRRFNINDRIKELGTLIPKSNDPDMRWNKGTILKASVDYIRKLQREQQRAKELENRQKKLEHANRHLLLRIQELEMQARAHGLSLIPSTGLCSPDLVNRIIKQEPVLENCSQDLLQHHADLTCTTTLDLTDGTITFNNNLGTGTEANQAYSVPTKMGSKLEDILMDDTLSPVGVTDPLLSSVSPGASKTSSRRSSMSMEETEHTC
Of the large screens only hits and unclear results are named; the others gave an inactive call. In the library only some 3.4% were active in any assay of this set; here they are far more common.

COc1cc(CN2CCN(Cc3cccc(OC)c3OC)CC2)cc(OC)c1	none
CC1=CC2=NC(=O)/C(=C\c3ccc(OCc4ccc5c(c4)OCO5)c(Cl)c3)C(=N)N2O1	TEAD-YAP block 59.1
COc1cc(/C=C/C(=O)Nc2ccc(S(=O)(=O)N3CCCCC3c3cccnc3)cc2)cc(OC)c1OC (centres undefined)	TEAD-YAP block 55.7
CCOC(=O)/C(N=Nc1ccc([N+](=O)[O-])cc1)=C(\O)CCl	none
COc1ccc(CC(=O)NCc2ccc(Cl)cc2)cc1	TEAD-YAP block 40
O=C(O)CCc1ccc(-c2ccc(Br)cc2)o1	MITF inh 56
O=C(/C=C/c1ccc2c(c1)OCCCO2)c1cc([N+](=O)[O-])ccc1O	TEAD-YAP block 78.6
Cc1cccc2cc(CN(CCc3ccccc3)C(=O)c3ccncc3)c3nnnn3c12	none
Nc1nc(Nc2ccc(-n3ccnc3)cc2)cc(Nc2ccc3c(c2)OCO3)n1	none
COc1cccc(C2=NN3C(C2)c2cccc(OC)c2OC3c2cccc(OC)c2)c1 (centres undefined)	TEAD-YAP block 38
COc1cc(OC)cc(C(=O)NCCN=C2NS(=O)(=O)c3ccccc32)c1	none
COc1ccc(S(=O)(=O)Nc2ccc(Cl)c(C(F)(F)F)c2)cc1OC	none
COc1cccc(Cn2ccn(-c3cccc(Cl)c3)c(=O)c2=O)c1	TEAD-YAP block 53
CCN(CC)c1ccc2cc(C(=O)Nc3ccc(C)cc3)c(=O)oc2c1	none
COc1cccc(/C=N/Nc2nc3ccccc3nc2C)c1O	TEAD-YAP block 63
O=C(O)c1cc(NS(=O)(=O)c2ccc(Cl)c(C(=O)O)c2)ccc1O	MITF inh 81
O=C1CCCC2=C1C(c1ccc(F)cc1)Nc1ccc(C(=O)c3ccccc3)cc1N2 (centres undefined)	none
O=c1cc(Nc2ccc3c(c2)OCCO3)[nH]c(=O)n1C1CCCCC1	TEAD-YAP block 58
CNC(=O)c1ccc(C(=O)N(C(C)C)C(C)C)cc1	none
CCC(C)OC(=O)C1=C(C)NC2=C(C(=O)CC(c3ccc(Cl)cc3)C2)C1c1cccc(Cl)c1 (centres undefined)	FBW7 act 1.9
CCOC(=O)c1sc(NC(=O)c2cccc3ccccc23)nc1C	TEAD-YAP block 41.5
O=c1c2ccccc2c2ccccc2c(=O)n1-c1ccc(F)cc1	none
C[C@@H](N)c1ccc(C(=O)Nc2ccncc2)cc1	TEAD-YAP block 50.0
COc1ccccc1NC(=O)CSc1nc2c(sc(=S)n2CC2CCCO2)c(=O)n1-c1ccc(F)cc1 (centres undefined)	none
O=C(Cn1cc(NC(=O)CSc2ccccc2)cn1)NCCn1ccc2ccccc21	none
COc1cc(NC(=O)Nc2cccc(C(C)=O)c2)cc(OC)c1OC	none
CCCc1ccc(C(=O)Nc2nc3ccccc3s2)cc1	TEAD-YAP block 38
CCCNS(=O)(=O)c1ccc2[nH]c3c(c2c1)CCCC3	none
Cc1ccccc1C=Nc1ccccc1C(N)=O	TEAD-YAP block 49
O=C1c2ccccc2C(=O)N1CCOc1ccc([N+](=O)[O-])cc1	none
Nn1cnnc1N/N=C/c1ccc(O)c(O)c1	MITF inh 88
CCCc1ccc(Oc2c(C(F)(F)F)oc3cc(O)ccc3c2=O)cc1	TEAD-YAP block 65.1
CCCCOC(=O)Nc1cccc([N+](=O)[O-])c1	none
COCCNC(=S)N(C)c1ccc(O)cc1	none
COc1ccc(C(=O)N2C(C)CCCC2C)cc1[N+](=O)[O-] (centres undefined)	none
CC(=O)c1cccc(Nc2nc(-c3ccc(C(C)(C)C)cc3)nc3ccccc23)c1	TEAD-YAP block 58.9
COC(=O)Oc1c(Br)cc2sc(=O)oc2c1Br	none
Clc1cccc(CN2CCN(c3ncccn3)CC2)c1	none
COc1ccc(/C=C(/NC(=O)c2ccccc2)C(=O)N/N=C/c2cccc(O)c2)cc1OC	none
CCOC(=O)c1sc2ncnc(Nc3ccc(C)cc3C)c2c1C	TEAD-YAP block 55
CC1CC(C)CN(c2ncnc(N)c2[N+](=O)[O-])C1 (centres undefined)	TEAD-YAP block 61.6
O=C(Nc1ccc(-c2ccc([N+](=O)[O-])cc2)cc1)c1ccccc1O	TEAD-YAP block 45.3
O=C(NCCOC12CC3CC(CC(C3)C1)C2)c1cc([N+](=O)[O-])ccc1Cl	TEAD-YAP block 33
O=C(NCc1ccco1)c1ccc(N2CC3CC(C2)c2cccc(=O)n2C3)c(NC(=O)c2ccncc2)c1 (centres undefined)	TEAD-YAP block 45.2
COc1ccc(OC)c(N/C=C/C(=O)c2ccccc2)c1	TEAD-YAP block 95
CCC(Sc1nc(C)cc(C)n1)C(=O)Nc1sc2c(c1C(N)=O)CCCC2 (centres undefined)	none
c1ccc(Nc2nccn3c(-c4ccco4)cnc23)cc1	TEAD-YAP block 44
COc1ccc(C(=O)Nn2nnc3ccccc3c2=O)cc1	none
Cc1ccsc1C(=O)NNC(=O)c1cc(C)n(-c2ccc(F)cc2)c1C	TEAD-YAP block 65
CS(=O)(=O)Nc1cccc(-c2ccnc(Nc3ccc(CC(N)=O)cc3)n2)c1	TEAD-YAP block 37
COc1ccc(NC(=O)C2(N(Cc3ccccc3)C(=O)Cc3nc(N)n[nH]3)CCCCC2)cc1	none
Cc1cc(-c2cnc(C)nc2C2CCCN(Cc3ccncc3)C2)on1 (centres undefined)	none
CCC(C)(C)NCC(=O)Nc1ccc(OC(F)(F)F)cc1	none
COc1cccc(C2NC(=S)NC(c3ccccc3)=C2C(C)=O)c1 (centres undefined)	TEAD-YAP block 50
CC(C)OC(=O)CCC/C=C\C[C@@H]1[C@@H](/C=C/[C@H](O)CCc2ccccc2)[C@H](O)C[C@@H]1O	none (no result: TEAD-YAP block, FBW7 act)
CCCNc1nc(Nc2ccc(N3CCOCC3)cc2)nc2c1ncn2-c1ccsc1	TEAD-YAP block 47.1
COc1ccc(OC)c(Nc2cc(C)nc3ccc(OC)cc23)c1	TEAD-YAP block 68
COC(=O)c1ccc(NC(=O)c2cc(OC)c(OC)c(OC)c2)cc1	TEAD-YAP block 59.4
CC(C)n1cnc2c(NCc3nc4ccccc4[nH]3)nc(N3CCOCC3)nc21	TEAD-YAP block 79
CC(=O)Nc1ccc(C(=O)NCC(=O)OCc2ccc(C(=O)c3ccccc3)cc2)cc1	TEAD-YAP block 43.6
CCOc1ccc(OCc2cccc(C(=O)OC)c2)cc1	TEAD-YAP block 85
CCN(CC)C(=O)C1CCCc2c1[nH]c1ccc(Cl)cc21 (centres undefined)	TEAD-YAP block 59
Cc1cccc(Oc2ccc(NC(=O)c3ccccc3C(=O)O)cc2)c1C	none
CC(C)(C)c1ccc(C(=O)Nc2nc3ccccc3s2)cc1	TEAD-YAP block 39
Cc1ccc(S(=O)(=O)NC(C)(C)CSc2nncn2NC(=O)c2ccccc2)cc1	none
COc1ccc(OC)c(NC(=O)c2cc3cc(Br)cc(OC)c3oc2=O)c1	none
N#Cc1cccc(CSc2nc3ccncc3[nH]2)c1	none
COc1ccc2c(CNCc3ccc(C)cc3)c(C(=O)O)n(C)c2c1	none
COC(=O)CCCN1C(=O)/C(=C\c2ccc3c(c2)OCO3)SC1=S	TEAD-YAP block 59
CCN1CCN(CC(O)COC(c2ccccc2)c2ccccc2)CC1 (centres undefined)	none
Cc1cc(C)c(S(=O)(=O)Nc2ccc(F)c(F)c2)c(C)c1	none
